Experimental findings from the supplement of paper PMC10681739 are described below.

Assay [1] concerns the target T1, ETS1 (UniProt P14921).
T1 sequence: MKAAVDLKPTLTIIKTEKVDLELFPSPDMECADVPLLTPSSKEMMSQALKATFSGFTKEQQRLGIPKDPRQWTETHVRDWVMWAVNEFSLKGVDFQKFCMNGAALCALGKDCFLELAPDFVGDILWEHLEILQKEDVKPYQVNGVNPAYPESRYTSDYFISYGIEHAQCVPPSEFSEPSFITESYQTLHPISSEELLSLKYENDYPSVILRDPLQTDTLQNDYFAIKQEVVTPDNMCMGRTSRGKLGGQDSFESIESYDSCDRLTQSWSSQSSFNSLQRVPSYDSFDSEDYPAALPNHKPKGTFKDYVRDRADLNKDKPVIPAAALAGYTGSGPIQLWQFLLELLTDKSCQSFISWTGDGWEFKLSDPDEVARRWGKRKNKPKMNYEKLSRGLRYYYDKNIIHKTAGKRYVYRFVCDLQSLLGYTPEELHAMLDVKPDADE
The assay can be described thus: ETS1 binding intensity (PBM fluorescence), ETS1 alone (arbitrary fluorescence units); higher = stronger binding. The note with it: ETS1 concentration 1 nM; RUNX1 concentration 0 nM.

The target of assay [2] is RUNX1 (UniProt Q01196). The assay can be described thus: RUNX1 binding intensity (PBM fluorescence), RUNX1 alone (arbitrary fluorescence units); higher = stronger binding. The note with it: RUNX1 concentration 2 nM; ETS1 concentration 0 nM. How it is done: (§1)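 Cooperative gcPBM on 36-bp genomic probes with neighbouring ETS1 and RUNX1 sites. Recombinant human RUNX1 (2 nM) was incubated alone or with ETS1 (25 nM) and detected with anti-RUNX1 antibody plus Alexa488 secondary. Values are medians over 4 replicate spots; the RUNX1+ETS1 data were normalised to the RUNX1-only data. The probes sit in constant array flanks that are not printed.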

Assay [3] has as its target T1, ETS1. The assay can be described thus: ETS1 binding intensity (PBM fluorescence) in presence of RUNX1, normalised to ETS1-only experiment (arbitrary fluorescence units); higher = stronger binding. To be noted: ETS1 concentration 1 nM; RUNX1 concentration 25 nM.
Assay [4] addresses RUNX1 (UniProt Q01196). The assay can be described thus: RUNX1 binding intensity (PBM fluorescence) in presence of ETS1, normalised to RUNX1-only experiment (arbitrary fluorescence units); higher = stronger binding. To be noted: RUNX1 concentration 2 nM; ETS1 concentration 25 nM. On the procedure:
as §1
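For RUNX1 binding intensity (PBM fluorescence) in presence of ETS1, normalised to RUNX1-only experiment in this document: Full-length recombinant human ETS1 or RUNX1 bound to double-stranded 36-bp genomic probes on microarrays, detected by protein-specific primary antibody and Alexa488 secondary, spot fluorescence as median of four replicate spots.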
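For RUNX1 binding intensity (PBM fluorescence), RUNX1 alone in this document: Full-length recombinant human RUNX1 bound to double-stranded 36-bp genomic probes on a high-density microarray, scored as Alexa488 fluorescence per spot via anti-RUNX1 antibody, median of four replicate spots.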

Chain of RUNX1 (Q01196 whole entry): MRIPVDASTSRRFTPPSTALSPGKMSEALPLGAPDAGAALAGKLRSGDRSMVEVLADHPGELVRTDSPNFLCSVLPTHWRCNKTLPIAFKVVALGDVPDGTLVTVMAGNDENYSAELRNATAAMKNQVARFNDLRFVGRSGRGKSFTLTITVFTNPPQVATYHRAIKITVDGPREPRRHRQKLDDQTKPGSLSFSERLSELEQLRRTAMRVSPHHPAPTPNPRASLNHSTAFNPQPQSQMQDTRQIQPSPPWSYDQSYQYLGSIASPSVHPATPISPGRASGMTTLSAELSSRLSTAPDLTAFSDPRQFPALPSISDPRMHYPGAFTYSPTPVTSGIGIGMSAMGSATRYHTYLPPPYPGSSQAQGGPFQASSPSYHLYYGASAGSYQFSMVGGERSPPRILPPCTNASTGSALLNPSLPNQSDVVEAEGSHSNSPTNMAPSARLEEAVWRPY

With CCCTGGGGCCCCACTTCCTTGCCCACAAGAAAGGAC, the ETS1 binding intensity was determined as 395 with ETS1 [1] and 446 with ETS1 [3]. The RUNX1 binding intensity in the assay with RUNX1 [2] was determined as 1020; with RUNX1 [4], 1360.

For GTCTTAGGTCGGAAGTCTGTGGTCCCTGTTCACATG, the ETS1 binding intensity turned out to be 796 with ETS1 [1] and 910 in the assay with ETS1 [3]. The RUNX1 binding intensity in the assay with RUNX1 [2] amounted to 835; in the assay with RUNX1 [4], 953.

With GTTGTCTTCTTCCTGAGTAAACCGCAGTGCAGAGAA, the ETS1 binding intensity with ETS1 [1] amounted to 456; with ETS1 [3], 1120. Moreover, the RUNX1 binding intensity is 5250 with RUNX1 [2] and 6380 with RUNX1 [4].

GAGGAGATTTCCGGCCCCCATCCCCGCAGCGACCTT: the values for the ETS1 binding intensity with ETS1 [1] and with ETS1 [3] were 1690 and 1990, respectively. For the same sequence, the RUNX1 binding intensity in the assay with RUNX1 [2] was 762; with RUNX1 [4], 1820.

For GCGCTACAGGAACTTCCTGCGCGGTTGCTGTCGTTG, the values for the ETS1 binding intensity in the assay with ETS1 [1] and with ETS1 [3] were 1360 and 1570, respectively. Moreover, the RUNX1 binding intensity in the assay with RUNX1 [2] was found to be 702; with RUNX1 [4], 1180.

Take ACGGGGAAGAACGGAAGTGGTTTCCATGATGGTCTG: the ETS1 binding intensity with ETS1 [1] is 6420; with ETS1 [3] it was 9080. The RUNX1 binding intensity with RUNX1 [2] was found to be 831; in the assay with RUNX1 [4], 4470.

Take GGCAGCCGGCTTCCGGCTGTGGGTGGTGCGGGGGAC: the figures for the ETS1 binding intensity with ETS1 [1] and with ETS1 [3] were 1370 and 1820, respectively. Moreover, the RUNX1 binding intensity with RUNX1 [2] is 676; with RUNX1 [4] it was 1540.

Regarding GTCACCATTTCCGGGCCTCCGCGGTGTCCCCACCCC, the ETS1 binding intensity with ETS1 [1] came out at 2560; with ETS1 [3] it was 2870. Moreover, the RUNX1 binding intensity was 1040 with RUNX1 [2] and 2900 with RUNX1 [4].

Consider TATATGCACAGGAAGTCCCTTACAACCCACTCTGTT, for which the ETS1 binding intensity came to 3900 with ETS1 [1] and 3840 with ETS1 [3]. The results for the RUNX1 binding intensity with RUNX1 [2] and with RUNX1 [4] were 869 and 1130, respectively.

For ACAAGGACTTCCGCCTCCCTGCGGTCCCTCCCCTAC, the figures for the ETS1 binding intensity with ETS1 [1] and with ETS1 [3] were 965 and 1380, respectively. Moreover, the figures for the RUNX1 binding intensity with RUNX1 [2] and in the assay with RUNX1 [4] were 1110 and 2720, respectively.

Turning to GTTTACAGGGGACAGGAAATGTGGGTGAACTCAGCC, the ETS1 binding intensity was 6160 in the assay with ETS1 [1] and 4710 with ETS1 [3]. Besides, the RUNX1 binding intensity is 745 with RUNX1 [2] and 975 with RUNX1 [4].

Take CTGAAGAGGAAATGTATTCCTCATGTTGTGGTTGGC: the ETS1 binding intensity with ETS1 [1] amounted to 742; with ETS1 [3], 1980. Further, the RUNX1 binding intensity amounted to 860 in the assay with RUNX1 [2] and 878 in the assay with RUNX1 [4].

For the sequence ACACTGAGCTGAACGGAAATGTGGTTCTCACCTCAT, the ETS1 binding intensity in the assay with ETS1 [1] amounted to 2670; with ETS1 [3] it was 3100. The RUNX1 binding intensity in the assay with RUNX1 [2] amounted to 774; with RUNX1 [4], 1140.

With CCCGGAAACTCAACTGCCCACTGCTGCGGCCGCCAT, the values for the ETS1 binding intensity in the assay with ETS1 [1] and with ETS1 [3] were 599 and 708, respectively. Besides, the values for the RUNX1 binding intensity with RUNX1 [2] and with RUNX1 [4] were 1070 and 1090, respectively.
